Where “and” joins values, the source holds several entries; their conditions need not be identical. Equal entries are not always repeated. Results filed as inconclusive are left out. More than one record can exist for a structure, and the calls need not agree. Calls of active or inactive are those of the source. Unless noted, the call rests on the fitted dose curve; in most records, active means well fitted curve in the direction sought with a large enough effect in the repeat runs; inconclusive means weak or mixed curves; inactive means no such curve, though single readings can be large; an effect the other way counts as inactive or inconclusive.

Assay [1] can be described thus: qHTS assay to identify small molecule that activate the aryl hydrocarbon receptor (AhR) signaling pathway - cell viability counter screen (AID 743086).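 Further: HepG2 liver cells carrying the AhR DRE luciferase reporter; series mostly up to about 70 µM; nearly all actives have a fitted effect of over 45% in size.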 In short, it runs like this:
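Cytotoxicity counter screen: CellTiter-Fluor signal (30 min, 37 C) in 4000 HepG2 cells/well carrying the DRE-luciferase reporter, following 24 h compound exposure at 37 C.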
A general note: In qHTS, concentration-response curves come from the screen itself.

Assay [2] addresses Peroxisome proliferator-activated receptor gamma (Homo sapiens) (UniProt P37231). The experiment in a line: qHTS assay to identify small molecule agonists of the peroxisome proliferator-activated receptor gamma (PPARg) signaling pathway (AID 743094; active means well fitted activation curve with a large enough effect in the signal ratio in the repeat runs, not every such curve was filed as active; the % refers to the signal ratio). In short, it runs like this:
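Stably transfected HEK293H cells (GeneBLAzer PPARg UAS-bla) were incubated with test substances for 17 h at 37C after a 5 h pre-incubation; beta-lactamase activity was then detected by FRET substrate fluorescence.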

Assay [3] shares this target. The experiment in a line: qHTS assay to identify small molecule antagonists of the peroxisome proliferator-activated receptor gamma (PPARg) signaling pathway (AID 743191; calls by dose curve; further: nearly all actives have a fitted effect of over 30% in size; further: potency means the concentration at half of the fitted maximal effect). The gist of the method: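 Beta-lactamase reporter under UAS control in HEK293H PPARg-bla cells; compound treatment 17 h at 37C. Read-out: fluorescence intensity after 1 h room-temperature incubation with LiveBLAzer B/G FRET substrate.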

A short description of assay [4]: qHTS assay to identify small molecule antagonists of the peroxisome proliferator-activated receptor gamma (PPARg) signaling pathway - cell viability counter screen (AID 743194). Further: nearly all actives have a fitted effect of over 55% in size. Further: potency means the concentration at half of the fitted maximal effect. In short, it runs like this: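 Viability was measured as CellTiter-Glo luminescence in GeneBLAzer PPARg UAS-bla HEK293H cells. These cells had been exposed 17 h at 37 C to compounds together with rosiglitazone at 50 nM final, with the beta-lactamase readout taken in the same wells.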

A short description of assay [5]: qHTS assay for small molecule agonists of the antioxidant response element (ARE) signaling pathway (AID 743202; active means well fitted activation curve with a large enough effect in the signal ratio in the repeat runs, not every such curve was filed as active; the % refers to the signal ratio; further: potency means the concentration at half of the fitted maximal effect). The gist of the method:
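An ARE-responsive beta-lactamase gene stably integrated in HepG2 cells serves as reporter. After 5 h plating and 16 h compound incubation at 37 C, fluorescence of the B/G FRET substrate was measured.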

The nature of assay [6]: qHTS assay for small molecule agonists of the antioxidant response element (ARE) signaling pathway - cell viability counter screen (AID 743203; calls by dose curve; further: nearly all actives have a fitted effect of over 55% in size; further: potency means the concentration at half of the fitted maximal effect). In short, it runs like this:
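Cells (ARE-bla HepG2, 2,000/well) receive DMSO-dissolved compounds after a 5 hrs rest. Plates incubate 16 hrs at 37C/5% CO2. CellTiter-Glo luminescence is then recorded after 30 min at room temperature.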

A short description of assay [7]: qHTS assay for small molecule activators of the heat shock response signaling pathway - cell viability counter screen (AID 743209). Further: nearly all actives have a fitted effect of over 50% in size. Further: potency means the concentration at half of the fitted maximal effect. In short, it runs like this:
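Quantitative HTS format, Tox21 10K library. HeLa cells carrying an HSE-driven beta-lactamase reporter were treated 5 h at 37 C, then assessed for viability by CellTiter-Glo luminescence.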

Assay [8] can be described thus: qHTS assay to identify small molecule agonists of the peroxisome proliferator-activated receptor delta (PPARd) signaling pathway - cell viability counter screen (AID 743211). Further: nearly all actives have a fitted effect of over 55% in size. In short, it runs like this: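 PPARd-bla HEK293H cells (UAS-beta-lactamase reporter) were treated with compounds for 17 h at 37 C. Viability was then read in the same wells by CellTiter-Glo luminescence after 30 min at room temperature.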

Assay [9] has as its target Peroxisome proliferator-activated receptor delta (Homo sapiens) (UniProt Q03181). Briefly: qHTS assay to identify small molecule agonists of the peroxisome proliferator-activated receptor delta (PPARd) signaling pathway (AID 743212; calls by dose curve). In short, it runs like this: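 HEK293H UAS-bla reporter cells, human PPARd system; compounds delivered in DMSO after 5 h plating, then at 37 C. Beta-lactamase FRET read, 2 h RT substrate step.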

Assay [10] can be described thus: qHTS assay to identify small molecule antagonists of the peroxisome proliferator-activated receptor delta (PPARd) signaling pathway - cell viability counter screen (AID 743213). Further: nearly all actives have a fitted effect of over 50% in size. Further: potency means the concentration at half of the fitted maximal effect. In short, it runs like this: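 CellTiter-Glo was added to PPARd-bla HEK293H wells following 17 h compound treatment in the presence of 300 nM L165041. Luminescence was recorded after 30 min at room temperature.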

Assay [11] in a line: qHTS assay to identify small molecule agonists of the farnesoid-X-receptor (FXR) signaling pathway - cell viability counter screen (AID 743218). Further: nearly all actives have a fitted effect of over 45% in size. In short, it runs like this:
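In GeneBLAzer FXR-UAS-bla HEK 293T cells, compounds act for 16 h at 37 C. Cell viability is then scored in the reporter wells by CellTiter-Glo, 30 min at RT, luminescence.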

A short description of assay [12]: qHTS assay to identify small molecule antagonists of the farnesoid-X-receptor (FXR) signaling pathway - cell viability counter screen (AID 743221; active means well fitted cell-killing curve with a large enough effect in the repeat runs, not every such curve was filed as active; further: nearly all actives have a fitted effect of over 50% in size; further: potency means the concentration at half of the fitted maximal effect). The gist of the method:
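FXR-UAS-bla HEK 293T cells were treated with test compounds plus chenodeoxycholic acid (50 uM final) for 16 h at 37 C. Cell viability in the same wells was then read as CellTiter-Glo luminescence after 30 min at room temperature.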

In assay [13] the target is Vitamin D3 receptor (Homo sapiens) (UniProt P11473). Briefly: qHTS assay to identify small molecule agonists of the vitamin D receptor (VDR) signaling pathway (AID 743222; calls by dose curve). The gist of the method:
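Agonist activity measured in VDR-bla reporter cells. Exposure 16 h, 37C, 5% CO2; detection by B/G FRET substrate, 2 h RT.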

Assay [14] has the same target. Briefly: qHTS assay to identify small molecule antagonists of the vitamin D receptor (VDR) signaling pathway (AID 743223; active means well fitted inhibition curve with a large enough effect in the signal ratio in the repeat runs, not every such curve was filed as active; the % refers to the signal ratio). The gist of the method: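 VDR-bla cells were plated, incubated 4 h at 37C, then given compound and 1alpha,25-dihydroxyvitamin D3 (3 nM final). After 16 h at 37C, LiveBLAzer B/G FRET substrate was added for 2 h at room temperature and fluorescence read.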

Assay [15] is described as follows: qHTS assay to identify small molecule agonists of the vitamin D receptor (VDR) signaling pathway - cell viability counter screen (AID 743224). Further: nearly all actives have a fitted effect of over 50% in size. Further: potency means the concentration at half of the fitted maximal effect. In short, it runs like this:
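VDR-bla cell line, quantitative HTS format; 16 h compound incubation (37C, 5% CO2); ATP-based CellTiter-Glo luminescence measured in the reporter assay wells.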

A short description of assay [16]: qHTS assay to identify small molecule antagonists of the vitamin D receptor (VDR) signaling pathway - cell viability counter screen (AID 743225). Further: nearly all actives have a fitted effect of over 50% in size. Further: potency means the concentration at half of the fitted maximal effect. In short, it runs like this:
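VDR-bla HEK 293T cells, 4 h pre-incubation at 37C, then compound plus 1-alpha,25-dihydroxyvitamin D3 (3 nM final) for 16 h. After the beta-lactamase FRET read, CellTiter-Glo was added to the same wells; luminescence after 30 min at room temperature.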

Assay [17] deals with Aryl hydrocarbon receptor (Homo sapiens) (UniProt P35869). Briefly: qHTS assay to identify small molecule that activate the aryl hydrocarbon receptor (AhR) signaling pathway (AID 743085). Further: nearly all actives have a fitted effect of over 15% in size. Further: potency means the concentration at half of the fitted maximal effect.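 On activation: HG2L7.5c1 human HepG2 liver cells with stably integrated DRE-driven firefly reporter; series mostly up to about 70 µM.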 In short, it runs like this: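 HepG2 cells (HG2L7.5c1) stably carrying a firefly luciferase reporter driven by 20 dioxin responsive elements were exposed to compound for 24 h at 37C after a 5 h settling period; luminescence rise (ONE-Glo) indicated activation.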

A short description of assay [18]: qHTS assay for small molecule activators of the heat shock response signaling pathway (AID 743210; active means well fitted activation curve with a large enough effect in the signal ratio in the repeat runs, with a control signal flat, not every such curve was filed as active; the % refers to the signal ratio;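 further: HeLa cells with beta-lactamase reporter driven by heat shock elements; series mostly up to about 63 µM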). In short, it runs like this: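 In HSE-bla HeLa cells, 5 h compound incubation (37 C) precedes addition of LiveBLAzer B/G substrate; after 2.5 h at room temperature, fluorescence intensity indicates reporter induction.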
Assay [19] concerns the target Bile acid receptor (Homo sapiens) (UniProt Q96RI1). Briefly: qHTS assay to identify small molecule agonists of the farnesoid-X-receptor (FXR) signaling pathway (AID 743220; active means well fitted activation curve with a large enough effect in the signal ratio in the repeat runs, not every such curve was filed as active; the % refers to the signal ratio). The gist of the method: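 Beta-lactamase reporter under UAS control in GeneBLAzer FXR HEK 293T cells (5000/well) measured with LiveBLAzer FRET substrate after 2 h at room temperature. Compound exposure lasted 16 h at 37C.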

Assay [20] shares this target. Briefly: qHTS assay to identify small molecule antagonists of the farnesoid-X-receptor (FXR) signaling pathway (AID 743217; active means well fitted inhibition curve with a large enough effect in the signal ratio in the repeat runs, not every such curve was filed as active; the % refers to the signal ratio). The gist of the method: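 Beta-lactamase reporter under UAS control in HEK 293T cells; compound exposure 16 h at 37 °C in the presence of chenodeoxycholic acid (50 uM final); signal from B/G FRET substrate after 2 h at room temperature.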
On the % scale 0 is the no-effect control and ±100 the full control effect.

Sequence of Bile acid receptor (Homo sapiens) (Q96RI1 whole entry, looked up): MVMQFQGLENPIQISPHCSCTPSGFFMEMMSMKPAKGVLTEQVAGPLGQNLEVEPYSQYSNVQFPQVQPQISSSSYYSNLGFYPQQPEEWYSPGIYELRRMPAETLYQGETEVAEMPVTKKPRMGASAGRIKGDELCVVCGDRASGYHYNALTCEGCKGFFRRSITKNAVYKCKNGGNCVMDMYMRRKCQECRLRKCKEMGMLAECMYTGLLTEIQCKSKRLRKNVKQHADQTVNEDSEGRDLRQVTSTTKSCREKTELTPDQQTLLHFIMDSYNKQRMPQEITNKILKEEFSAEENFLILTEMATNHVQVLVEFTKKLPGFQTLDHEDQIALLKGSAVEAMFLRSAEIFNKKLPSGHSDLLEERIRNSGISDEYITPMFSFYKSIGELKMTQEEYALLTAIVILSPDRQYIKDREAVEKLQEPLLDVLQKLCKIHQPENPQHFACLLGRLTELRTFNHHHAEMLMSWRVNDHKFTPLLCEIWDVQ
Sequence of Aryl hydrocarbon receptor (Homo sapiens) (P35869 whole entry, looked up): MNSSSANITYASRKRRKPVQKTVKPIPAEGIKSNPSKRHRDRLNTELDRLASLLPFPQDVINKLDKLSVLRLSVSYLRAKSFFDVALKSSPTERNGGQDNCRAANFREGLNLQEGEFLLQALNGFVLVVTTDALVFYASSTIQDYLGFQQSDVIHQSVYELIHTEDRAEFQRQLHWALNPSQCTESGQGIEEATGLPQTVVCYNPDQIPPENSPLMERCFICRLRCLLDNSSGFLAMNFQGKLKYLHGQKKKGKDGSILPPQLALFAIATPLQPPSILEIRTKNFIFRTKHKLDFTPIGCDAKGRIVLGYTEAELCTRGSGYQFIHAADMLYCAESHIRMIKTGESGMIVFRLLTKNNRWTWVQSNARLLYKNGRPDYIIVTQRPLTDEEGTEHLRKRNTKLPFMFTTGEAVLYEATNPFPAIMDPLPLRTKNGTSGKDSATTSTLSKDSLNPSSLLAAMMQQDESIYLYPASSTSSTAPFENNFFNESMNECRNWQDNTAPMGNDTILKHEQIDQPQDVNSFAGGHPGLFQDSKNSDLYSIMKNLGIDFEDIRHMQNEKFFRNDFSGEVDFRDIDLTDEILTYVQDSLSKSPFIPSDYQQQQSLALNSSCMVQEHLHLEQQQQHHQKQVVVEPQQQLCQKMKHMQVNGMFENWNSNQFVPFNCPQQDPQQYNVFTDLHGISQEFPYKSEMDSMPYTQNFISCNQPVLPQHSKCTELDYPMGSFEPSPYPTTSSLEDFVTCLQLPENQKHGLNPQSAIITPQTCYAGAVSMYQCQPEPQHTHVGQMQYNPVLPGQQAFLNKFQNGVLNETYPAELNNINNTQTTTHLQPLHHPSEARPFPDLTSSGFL
Sequence of Peroxisome proliferator-activated receptor gamma (Homo sapiens) (P37231 whole entry, looked up): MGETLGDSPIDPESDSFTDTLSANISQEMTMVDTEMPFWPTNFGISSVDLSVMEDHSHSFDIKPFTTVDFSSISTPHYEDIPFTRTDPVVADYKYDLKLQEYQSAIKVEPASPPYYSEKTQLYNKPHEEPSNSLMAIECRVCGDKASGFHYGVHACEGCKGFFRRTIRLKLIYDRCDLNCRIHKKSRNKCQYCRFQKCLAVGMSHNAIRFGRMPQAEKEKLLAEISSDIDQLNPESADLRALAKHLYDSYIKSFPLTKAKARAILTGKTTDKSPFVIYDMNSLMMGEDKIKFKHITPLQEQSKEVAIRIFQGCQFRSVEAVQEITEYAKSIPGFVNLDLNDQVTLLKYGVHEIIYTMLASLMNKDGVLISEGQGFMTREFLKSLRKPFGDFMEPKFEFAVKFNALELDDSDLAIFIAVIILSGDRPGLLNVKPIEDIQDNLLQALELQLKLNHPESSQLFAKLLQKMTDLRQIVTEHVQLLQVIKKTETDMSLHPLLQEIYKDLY
Sequence of Peroxisome proliferator-activated receptor delta (Homo sapiens) (Q03181 whole entry, looked up): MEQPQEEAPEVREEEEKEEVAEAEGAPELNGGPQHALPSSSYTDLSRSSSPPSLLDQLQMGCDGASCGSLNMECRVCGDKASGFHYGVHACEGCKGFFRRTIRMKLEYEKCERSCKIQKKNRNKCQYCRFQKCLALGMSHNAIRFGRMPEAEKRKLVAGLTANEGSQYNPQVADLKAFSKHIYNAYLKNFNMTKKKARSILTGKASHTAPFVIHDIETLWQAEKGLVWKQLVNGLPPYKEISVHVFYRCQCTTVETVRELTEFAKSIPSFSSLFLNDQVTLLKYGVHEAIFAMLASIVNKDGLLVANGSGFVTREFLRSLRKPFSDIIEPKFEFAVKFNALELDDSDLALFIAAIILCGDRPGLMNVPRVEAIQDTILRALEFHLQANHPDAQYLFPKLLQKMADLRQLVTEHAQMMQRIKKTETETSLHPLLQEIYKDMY
Sequence of Vitamin D3 receptor (Homo sapiens) (P11473 whole entry, looked up): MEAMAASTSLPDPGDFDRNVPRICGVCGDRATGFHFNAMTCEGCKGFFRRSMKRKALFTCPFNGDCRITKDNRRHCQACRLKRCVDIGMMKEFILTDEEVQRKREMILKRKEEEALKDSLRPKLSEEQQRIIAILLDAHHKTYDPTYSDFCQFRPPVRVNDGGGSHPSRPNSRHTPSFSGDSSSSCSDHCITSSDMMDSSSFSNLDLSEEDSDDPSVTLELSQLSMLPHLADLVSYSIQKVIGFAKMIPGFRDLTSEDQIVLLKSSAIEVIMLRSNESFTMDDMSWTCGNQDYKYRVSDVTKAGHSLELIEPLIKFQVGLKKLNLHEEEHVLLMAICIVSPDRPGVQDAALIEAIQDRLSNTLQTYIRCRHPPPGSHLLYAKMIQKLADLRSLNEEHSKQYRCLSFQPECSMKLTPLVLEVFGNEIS

In the case of `CN1[C@@H]2CC(OC(=O)[C@H](CO)c3ccccc3)C[C@H]1[C@@H]1O[C@@H]12` (stereo partly drawn), the Potency entry in assay [1], in assay [2], in [3], in assay [4], in [5] and in assay [6] was “inactive” each time. Besides, the Potency result in assay [7], in assay [8], in assay [9], in assay [10], in [11] and in assay [12] was “inactive” in each case. Also, the Potency entry in assay [13], in [14], in [15] and in assay [16] was “inactive” each time.
In the case of `C/C=C/C=C/C(=O)O`, the Potency entry in assay [17], in assay [4], in assay [6], in assay [7], in assay [8] and in assay [10] was “inactive” each time. Moreover, the Potency entry in assay [11], in assay [12], in assay [13], in assay [14], in assay [15] and in assay [16] was “inactive” throughout. Also, the activation in assay [5] is 7.69% [at 8.36 µM] (inactive). For the same molecule, in assay [18], the result was inactive.
`C=C1CC[C@H](O)C/C1=C\C=C1/CCC[C@]2(C)[C@@H]([C@H](C)CCCC(C)C)CC[C@@H]12`: the Potency entry in [17] was “inactive”. Further, the Potency in assay [3] was 54.4 µM (active); in assay [4] it was 61.1 µM (active); in [5], 21.5 µM (active); in assay [7], 48.5 µM (active); in [10] it was 43.2 µM (active); in assay [12] it was 48.5 µM (active). The molecule was called inactive in assay [19].
As for `CN(C)C(=O)Nc1ccc(Cl)c(Cl)c1`, the Potency entry in assay [2], in assay [3], in assay [4], in assay [5], in assay [6] and in assay [7] was “inactive” throughout. The Potency result in assay [8], in [9], in assay [10], in [11], in [12] and in assay [15] was “inactive” each time. For the same molecule, the Potency result in assay [16] was “inactive”. For the same molecule, the molecule was called inactive in [18].
Consider `O=C1c2c(O)cccc2Cc2cccc(O)c21`, for which the Potency entry in assay [17], in [2], in assay [4], in [6], in assay [7] and in assay [8] was “inactive” throughout. Moreover, the Potency result in assay [9], in [10], in assay [20], in [12], in assay [15] and in [16] was “inactive” in each case. Also, the molecule was classed as inactive in assay [18] and in assay [19].
On to `CC/C(=C(\c1ccccc1)c1ccc(OCCN(C)C)cc1)c1ccccc1`, for which, in assay [17], the Potency result was “inactive”. The Potency in assay [6] was 19.5 µM (active) and 27.3 µM (active) and 26.6 µM (active); in assay [7] it was “inactive and 35 µM (active) and 43.6 µM (active)”; in [10], 54.9 µM (active) and 17.5 µM (active); in assay [12], “inactive and 49.4 µM (active) and 54.9 µM (active)”; in [16], “inactive and 15.6 µM (active) and 21.3 µM (active)”. For the same molecule, the molecule was called inactive in assay [18].
Turning to `O=C1OC2(c3ccccc31)c1cc(Br)c(O)c(Br)c1Oc1c2cc(Br)c(O)c1Br`, the Potency result in [17], in assay [4], in assay [6], in assay [7], in assay [8] and in [10] was “inactive” throughout. Further, the Potency result in assay [12], in [15] and in [16] was “inactive” throughout.
In the case of `COc1cccc(O)c1O`, the Potency in assay [17] is 31.8 µM (active); in assay [15] it was 57.1 µM (active). Moreover, the Potency entry in [4], in assay [6], in assay [8], in [9], in assay [10] and in [11] was “inactive” each time. Besides, the Potency result in assay [12], in [14] and in assay [16] was “inactive” each time.
